According to PubChem BioAssay (NCI):
This is part of a sample that, as a whole, favours compounds with a hit. Of some 79,000 tested, about 15% had one in any assay. Unmarked numbers belong to inactive results. Activity calls are given as the source filed them. Cut-off read from the data, not from the text of the source: active = growth inhibition above about 70%; inactive = the rest.

Experiment: NCI Yeast Anticancer Drug Screen. Data for the wt1 strain (AID 149);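 note: 0% = growth of vehicle-treated wt1 cultures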
Conditions: S. cerevisiae wt1 strain (SPY 50644) growth inhibition; at 1.2 µM; active compounds read high
How it was run: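 Growth inhibition read against vehicle controls after compound exposure of the wt1 yeast strain.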
With `CCCCCCNCCCNc1c2cc(OC)ccc2nc2cccc([N+](=O)[O-])c12` the growth inhibition was 1%.
Work on `NC(=S)N1N=C2c3ccccc3CC[C@H]2[C@@H]1c1ccc(Cl)cc1` yielded a growth inhibition of 11%.
Work on `COc1ccc2c3c1OC(C)C31CC(=O)CCC1CC2` (stereo not given) yielded a growth inhibition of -3%.
For `C[N+](C)([O-])CCCNc1c2ccccc2nc2cccc([N+](=O)[O-])c12`, the growth inhibition was -3%.
With `CCCNC(=O)OCc1c(COC(=O)NCCC)c(-c2ccc(Cl)c(Cl)c2)n2c1CCC2` the growth inhibition was -25%.
`CCOC(=O)C(Cc1c2ccccc2cc2ccccc12)(NC(C)=O)C(=O)OCC` gave a growth inhibition of -1%.
In the case of `NC(=S)N/N=C1\c2ccccc2CCC1CCC1(O)CCc2ccccc2C1=O` (stereo not given), the growth inhibition is reported as 21%.
For `CC(C)OC(=O)NNc1c(Cl)cc(Cl)cc1Cl`, the growth inhibition was -2%.
Molecule `Nc1ccc2c(c1)C(=O)c1c(F)cccc1-2` has a growth inhibition of -6%.
With `CC1=NN(C(=O)c2ccccc2O)C(=O)/C1=C/c1ccco1` the growth inhibition was 21%.

Same assay, conditions: S. cerevisiae wt1 strain (SPY 50644) growth inhibition; at 3.7 µM; active compounds read high
`CCCCCCNCCCNc1c2cc(OC)ccc2nc2cccc([N+](=O)[O-])c12` gave a growth inhibition of 1%.
Molecule `NC(=S)N1N=C2c3ccccc3CC[C@H]2[C@@H]1c1ccc(Cl)cc1` has a growth inhibition of 9%.
`COc1ccc2c3c1OC(C)C31CC(=O)CCC1CC2` (stereo not given) showed a growth inhibition of -4%.
`C[N+](C)([O-])CCCNc1c2ccccc2nc2cccc([N+](=O)[O-])c12` gave a growth inhibition of 7%.
`CCCNC(=O)OCc1c(COC(=O)NCCC)c(-c2ccc(Cl)c(Cl)c2)n2c1CCC2` gave a growth inhibition of -38%.
Molecule `CCOC(=O)C(Cc1c2ccccc2cc2ccccc12)(NC(C)=O)C(=O)OCC` has a growth inhibition of 0%.
For `NC(=S)N/N=C1\c2ccccc2CCC1CCC1(O)CCc2ccccc2C1=O` (stereo not given), the growth inhibition was 24%.
For `CC(C)OC(=O)NNc1c(Cl)cc(Cl)cc1Cl`, the growth inhibition was -3%.
`Nc1ccc2c(c1)C(=O)c1c(F)cccc1-2` gave a growth inhibition of -6%.
With `CC1=NN(C(=O)c2ccccc2O)C(=O)/C1=C/c1ccco1` the growth inhibition was 30%.

Same assay, conditions: S. cerevisiae wt1 strain (SPY 50644) growth inhibition; at 11.0 µM; active compounds read high
Molecule `CCCCCCNCCCNc1c2cc(OC)ccc2nc2cccc([N+](=O)[O-])c12` has a growth inhibition of 9%.
In the case of `NC(=S)N1N=C2c3ccccc3CC[C@H]2[C@@H]1c1ccc(Cl)cc1`, the growth inhibition is reported as 31%.
Work on `COc1ccc2c3c1OC(C)C31CC(=O)CCC1CC2` (stereo not given) yielded a growth inhibition of -5%.
`C[N+](C)([O-])CCCNc1c2ccccc2nc2cccc([N+](=O)[O-])c12` gave a growth inhibition of 24%.
For `CCCNC(=O)OCc1c(COC(=O)NCCC)c(-c2ccc(Cl)c(Cl)c2)n2c1CCC2`, the growth inhibition was -35%.
For `CCOC(=O)C(Cc1c2ccccc2cc2ccccc12)(NC(C)=O)C(=O)OCC`, the growth inhibition was -2%.
`NC(=S)N/N=C1\c2ccccc2CCC1CCC1(O)CCc2ccccc2C1=O` (stereo not given) showed a growth inhibition of 19%.
For `CC(C)OC(=O)NNc1c(Cl)cc(Cl)cc1Cl`, the growth inhibition was -4%.
Work on `Nc1ccc2c(c1)C(=O)c1c(F)cccc1-2` yielded a growth inhibition of -6%.
For `CC1=NN(C(=O)c2ccccc2O)C(=O)/C1=C/c1ccco1`, the growth inhibition was 70% (active).

Same assay, conditions: S. cerevisiae wt1 strain (SPY 50644) growth inhibition; at 33.0 µM; active compounds read high
`CCCCCCNCCCNc1c2cc(OC)ccc2nc2cccc([N+](=O)[O-])c12` gave a growth inhibition of 59%.
In the case of `NC(=S)N1N=C2c3ccccc3CC[C@H]2[C@@H]1c1ccc(Cl)cc1`, the growth inhibition is reported as 46%.
`COc1ccc2c3c1OC(C)C31CC(=O)CCC1CC2` (stereo not given) gave a growth inhibition of -5%.
For `C[N+](C)([O-])CCCNc1c2ccccc2nc2cccc([N+](=O)[O-])c12`, the growth inhibition was 80% (active).
With `CCCNC(=O)OCc1c(COC(=O)NCCC)c(-c2ccc(Cl)c(Cl)c2)n2c1CCC2` the growth inhibition was -34%.
For `CCOC(=O)C(Cc1c2ccccc2cc2ccccc12)(NC(C)=O)C(=O)OCC`, the growth inhibition was -3%.
Work on `NC(=S)N/N=C1\c2ccccc2CCC1CCC1(O)CCc2ccccc2C1=O` (stereo not given) yielded a growth inhibition of 44%.
`CC(C)OC(=O)NNc1c(Cl)cc(Cl)cc1Cl` showed a growth inhibition of -3%.
`Nc1ccc2c(c1)C(=O)c1c(F)cccc1-2` showed a growth inhibition of -2%.
For `CC1=NN(C(=O)c2ccccc2O)C(=O)/C1=C/c1ccco1`, the growth inhibition was 90% (active).

Same assay, conditions: S. cerevisiae wt1 strain (SPY 50644) growth inhibition; at 100.0 µM; active compounds read high
For `CCCCCCNCCCNc1c2cc(OC)ccc2nc2cccc([N+](=O)[O-])c12`, the growth inhibition was 96% (active).
In the case of `NC(=S)N1N=C2c3ccccc3CC[C@H]2[C@@H]1c1ccc(Cl)cc1`, the growth inhibition is reported as 90% (active).
`COc1ccc2c3c1OC(C)C31CC(=O)CCC1CC2` (stereo not given) gave a growth inhibition of -3%.
With `C[N+](C)([O-])CCCNc1c2ccccc2nc2cccc([N+](=O)[O-])c12` the growth inhibition was 94% (active).
Molecule `CCCNC(=O)OCc1c(COC(=O)NCCC)c(-c2ccc(Cl)c(Cl)c2)n2c1CCC2` has a growth inhibition of 4%.
With `CCOC(=O)C(Cc1c2ccccc2cc2ccccc12)(NC(C)=O)C(=O)OCC` the growth inhibition was -2%.
In the case of `NC(=S)N/N=C1\c2ccccc2CCC1CCC1(O)CCc2ccccc2C1=O` (stereo not given), the growth inhibition is reported as 80% (active).
`CC(C)OC(=O)NNc1c(Cl)cc(Cl)cc1Cl` showed a growth inhibition of -5%.
With `Nc1ccc2c(c1)C(=O)c1c(F)cccc1-2` the growth inhibition was 50%.
In the case of `CC1=NN(C(=O)c2ccccc2O)C(=O)/C1=C/c1ccco1`, the growth inhibition is reported as 95% (active).
